Compounds with a hit are over-represented: about 9% of the library has one in this group of screens.
JMJD2A Tudor: qHTS Assay for Inhibitors of JMJD2A-Tudor Domain; Lysine-specific demethylase 4A (Homo sapiens), O75164; AlphaScreen JMJD2A-Tudor / H3K4me3 peptide binding; Potency, µM (series often up to 114 µM), most hits filed as inhibitors; 390,000 tested, 4.4% active; note: nearly all actives have a fitted effect of over 50% in size
G9a block: qHTS Assay for Inhibitors of Histone Lysine Methyltransferase G9a; Potency, µM (highest dose often 102 µM), usual class: inhibitors; G9a H3K9 monomethylation, AlphaScreen, 2 h; 350,000 tested, 8.8% active; Histone-lysine N-methyltransferase EHMT2 (Homo sapiens), Q96KQ7; AID 504332, 2011; note: nearly all actives have a fitted effect of over 75% in size
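G9a (20 nM) was preincubated 15 min with compound, then reacted 2 h at room temperature with 500 nM biotin-H3K9 peptide and 20 µM SAM. Monomethyl-H3K9 detected by AlphaScreen using anti-H3K9me1 antibody.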
HP1b chromo inh: HTS for Inhibitors of HP1-beta Chromodomain Interactions with Methylated Histone Tails; AID 540317, 2011; Chromobox protein homolog 1 (Homo sapiens), P83916; Potency, µM (titrated, usually from 114 µM), actives largely listed as inhibitors; 390,000 tested, 0.56% active; AlphaScreen HP1-beta / biotin-H3K9me3 peptide binding; note: nearly all actives have a fitted effect of over 70% in size
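HP1-beta protein (50 nM final) preincubated 30 min at room temperature with biotinylated H3(1-18)K9me3 peptide (50 nM) in PBS pH 7.4, 0.01% Tween-20, then compound added for 30 min. AlphaScreen streptavidin donor/nickel chelate acceptor beads (10 ug/mL final), 30 min dark, luminescence read.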
12-LOX inh: Primary qHTS assay for inhibitors of human arachidonate 12S-lipoxygenase (ALOX12): Round 2; Polyunsaturated fatty acid lipoxygenase ALOX12 (Homo sapiens), P18054; purified 12hLO, xylenol orange hydroperoxide absorbance; Potency, µM (series often up to 108 µM), usual class: inhibitors; 580,000 tested, 1.1% active; AID 1671190, 2021
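Purified human 12hLO at 150 nM in 25 mM Hepes, 0.01% Triton X-100, pH 7.0, preincubated 15 min at room temperature with compound. Reaction started with 40 uM arachidonic acid, 30 min at room temperature. Hydroperoxide measured by Fe-xylenol orange, 573/405 nm absorbance ratio.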
BAZ2B block: qHTS Assay for Inhibitors of BAZ2B; Bromodomain adjacent to zinc finger domain protein 2B (Homo sapiens), Q9UIF8; AlphaScreen BAZ2B-H3K14Ac peptide displacement; Potency, µM (top dose mostly 114 µM), actives largely listed as inhibitors; 360,000 tested, 4.4% active; AID 504333, 2011; note: nearly all actives have a fitted effect of over 60% in size
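AlphaScreen luminescence quantifies BAZ2B engagement of H3K14Ac peptide; the protein and biotinylated peptide are both at 50 nM final, buffer PBS pH 7.4 with 0.01% Tween-20, all steps at room temperature.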
PLK1 PBD block: qHTS for Inhibitors of PLK1-PDB (polo-like kinase 1 - polo-box domain): Primary Screen; Serine/threonine-protein kinase PLK1 (Homo sapiens), P53350; Plk1 PBD binding of FITC phosphopeptide, fluorescence polarization; Potency, µM, actives largely listed as inhibitors; 360,000 tested, 2.8% active; AID 720504, 2013; note: series mostly up to about 57 µM; nearly all actives have a fitted effect of over 65% in size
Target sequence (P53350 whole entry, looked up, the tested form may be a part): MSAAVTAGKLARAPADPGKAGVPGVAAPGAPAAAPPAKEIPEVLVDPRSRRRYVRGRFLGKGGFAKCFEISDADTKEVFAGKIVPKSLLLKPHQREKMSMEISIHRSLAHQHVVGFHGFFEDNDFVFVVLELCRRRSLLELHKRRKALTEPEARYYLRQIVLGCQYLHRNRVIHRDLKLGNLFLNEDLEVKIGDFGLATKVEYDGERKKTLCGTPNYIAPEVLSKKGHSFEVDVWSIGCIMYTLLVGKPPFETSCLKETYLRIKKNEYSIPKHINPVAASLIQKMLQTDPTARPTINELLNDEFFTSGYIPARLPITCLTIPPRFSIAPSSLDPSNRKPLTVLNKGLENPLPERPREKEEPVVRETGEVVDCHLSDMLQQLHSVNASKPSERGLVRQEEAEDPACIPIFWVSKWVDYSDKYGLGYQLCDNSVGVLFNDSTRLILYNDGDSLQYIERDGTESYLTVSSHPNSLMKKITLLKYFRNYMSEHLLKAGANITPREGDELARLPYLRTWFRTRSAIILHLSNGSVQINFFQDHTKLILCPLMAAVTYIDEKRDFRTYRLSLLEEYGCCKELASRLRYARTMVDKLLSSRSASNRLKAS
Numbers stand for hits; i = inactive; ? = inconclusive; nt = no result shown; ! = not active in a repeat; [ ] = another dose, or the depositor's remark. Calls come from the whole dose curve; as a rule, active = well fitted curve in the direction sought with a large enough effect; inconclusive = small, poorly fitted or top-dose-only effect, or another doubt; inactive = no such curve, though single readings can be large; an effect the other way counts as inactive or inconclusive.

SMILES	JMJD2A Tudor	G9a block	HP1b chromo inh	12-LOX inh	BAZ2B block	PLK1 PBD block
C/[N+]([O-])=C\c1cccc(OCCN2CCN(c3ncc(C(F)(F)F)cc3Cl)CC2)c1	?	i	i	i	?	12µM
O=C(N/N=C/c1cccnc1)c1ccc(O)cc1	i	i	i	i	i	i
CCOC(=O)c1c(-c2ccccc2)csc1NC(=O)c1ccc(S(=O)(=O)N2CC(C)OC(C)C2)cc1 (configuration not stated)	i	i	i	i	i	i
CN(C)CCCn1c(-c2ccccc2)nc(=S)c2c1CCCC2	?	i	i	i	i	i
CC(=O)N1CSCC1C(=O)NNS(=O)(=O)c1ccccc1 (configuration not stated)	25.1µM	i	i	?	i	i
C=CCNc1nc(-c2ccccn2)nnc1-c1ccccc1	35µM	i	i	i	0.89µM	i
CC12CCC(C[N+](C)(C)C1)C2(C)C (configuration not stated)	22.4µM	?	i	?	i	i
COC(=O)c1ccc(N/N=C/c2cc([N+](=O)[O-])cc(OC)c2O)cc1	i	?	i	?	i	i
C(=N\C(/N=C/c1ccco1)c1ccco1)/c1ccco1	?	i	i	i	?	i
O=[N+]([O-])c1cc(N=Nc2ccc3ccccc3c2)ccc1O	?	3.2µM	i	i	?	?
CC1CCN(S(=O)(=O)c2ccc(S(=O)(=O)N3CCC4(CC3)OCCO4)cc2)CC1	i	11µM	i	i	i	i
O=C(NCC1COc2ccccc2O1)c1cc(S(=O)(=O)N2CCOCC2)c(Cl)cc1Cl (configuration not stated)	i	32µM	i	?	i	i
Cc1cc(C)n2nc(C(=O)NCCc3ccccc3)nc2n1	i	?	i	i	i	i
COc1ccc(C(=O)N/C(=C\c2cc(OC)c(OC)cc2[N+](=O)[O-])C(=O)NCCO)cc1	i	nt	i	i	i	i
S=C(NCCCN1CCOCC1)N1CCN(c2nc(-c3ccccc3)cs2)CC1	?	56µM	i	i	?	i
CN1N=C(C(=O)N2CCc3c([nH]c4ccccc34)C2c2ccccc2Cl)CCC1=O (configuration not stated)	31.6µM	?	i	i	i	26.7µM
CCOC(=O)c1ccc(NC(=O)c2cc3c(=O)n(C)c4ccccc4c3n2C)cc1	i	i	i	i	i	nt
CCn1c(SCC(=O)Nc2ccc3c(c2)c2ccccc2n3CC)nnc1-c1cnccn1	i	i	i	i	i	i
COc1ccc(C(C#N)N2CCC(c3ccccc3)=N2)cc1 (configuration not stated)	i	35µM	i	i	i	i
Cc1cccc(NC(=O)/C(C#N)=C/c2ccc(F)cc2)n1	i	i	i	i	i	i
CC(C)(C)c1nnc(NS(=O)(=O)c2ccc(N)cc2)s1	nt	nt	nt	i[22.9 µM]	nt	nt
CCc1c(C)sc(NC(=O)/C=C/C(=O)O)c1C(N)=O	i	35µM	i	?	i	i
O=C(CNS(=O)(=O)c1ccc(Br)cc1)NCc1cccnc1	i	nt	i	i	i	i
Cn1nc(C(=O)N2C[C@@H](Oc3ccccc3)C[C@H]2C(=O)N2CCOCC2)c2ccccc21	nt	nt	nt	i	nt	nt
O=C(CCS(=O)(=O)Cc1ccccc1)N1CCc2ccccc2C1	i	i	i	i	i	i
SMILES	JMJD2A Tudor	G9a block	HP1b chromo inh	12-LOX inh	BAZ2B block	PLK1 PBD block
CN1CCN(c2ccccc2/C=C2/C(=O)Nc3ccccc32)CC1	i	50µM	i	nt	i	i
Cc1cccc(Cn2c(N3CCN(C)CC3)nc3c2c(=O)n(C)c(=O)n3C)c1	i	20µM	i	i	i	i
O=C(Cn1c(N2CCN(c3ccccc3)CC2)nc2ccccc21)c1ccccc1	i	50µM	i	i	i	i
CCOC(=O)c1ccc(NC(=O)c2nsc3ccccc23)cc1	i	3.2µM	i	45µM	i	nt
O=c1ccn(Cc2ccccc2)c(SCc2ccccc2)n1	i	nt	i	?	nt	i
O=C(O)COCC(=O)N[C@H]1CCN2C(=O)c3cc(-c4ccsc4)ccc3NC(=O)[C@H]12	nt	nt	nt	i	nt	nt
CCN(CC)c1ccc(NC(=O)COc2ccccc2C#N)cc1S(=O)(=O)Nc1ccccc1OC	?	2.5µM	?	?	i	5.3µM
Cc1ccc(S(=O)(=O)NC(CC(C)C)C(=O)NCC(C)(C)N2CCOCC2)cc1 (configuration not stated)	i	i	i	i	i	i
COc1ccc(NC(=O)/C(C#N)=C\c2ccc(OCc3ccc(C(=O)O)cc3)c(OC)c2)cc1	?	?	?	i	?	?
O=C1NC(=Nc2ccccc2Cl)S/C1=C\c1cccc([N+](=O)[O-])c1O	40µM	8.9µM	?	?	11µM	27µM
Cn1cccc1/C=C1\SC(=Nc2cccc(O)c2)NC1=O	?	nt	?	i	25µM	i
Cc1cc(C)c2c(N)c(C(=O)NNC(=O)c3ccccc3)sc2n1	i	44.7µM	i	i	i	i
NS(=O)(=O)c1ccc(CNC(=O)c2ccccc2SCC(=O)N2CCCC2)cc1	i	35µM	i	i	i	i
Cc1ccc(-c2nnn(CC(=O)NCC3CC3)n2)o1	i	i	i	i	i	i
Cc1ccsc1/C=N/Nc1ccc(F)cc1F	i	1.3µM	i	40µM	?	i
COCc1ncc(C)n1C1CCCNC1 (configuration not stated)	nt	nt	nt	i	nt	nt
CCC(C)NCCOCCOc1ccc(F)cc1 (configuration not stated)	3.16µM	?	?	?	?	i
Cn1c(CSCc2ccc(F)cc2)n[nH]c1=S	28µM	nt	i	?	i	i
COc1ccc(C2CC(=O)c3cc(-c4nc(-c5cccc(Cl)c5)cs4)c(=O)[nH]c3C2)cc1 (configuration not stated)	i	i	i	i	i	nt
Cc1cc(=O)n(CC(=O)Nc2cccc(F)c2)c(-c2ccc(F)cc2)n1	nt	nt	nt	i	nt	nt
Cc1onc(C(=O)N2CCN(C(c3ccccc3)c3ccccc3)CC2)c1[N+](=O)[O-]	i	i	i	i	i	i
Cc1ccc(/C(=C\CN2CCCC2)c2ccccn2)cc1	i	7.5µM!	nt	i	i	i
Clc1ccc(CCNC(c2ccc(Cl)cc2)c2nnc(-c3ccccc3)o2)cc1 (configuration not stated)	i	i	i	i	i	nt
Brc1cccc(CNCCCN2CCOCC2)c1	?	nt	i	i	i	26.7µM
O=C(Oc1ccccc1C(=S)N1CCOCC1)c1cccc([N+](=O)[O-])c1	?	79µM	i	i	i	?
